# According to PubChem BioAssay (EPA / NIEHS):
# The source made the active and inactive calls. How the source made its calls: active means hit-call score of the fitted dose curve at least 0.9, where 1 is the maximum; inactive means score below 0.9.
# Assays:
# Details in all cases: mRNA level, 48 h; actives raise or lower the signal
# [1] = read-out: Lipase C (LIPC), LIPC (gene 3990); assay: LTEA_HepaRG_LIPC: Life Technologies and Expression Analysis (LTEA) Assay for Lipase C (LIPC) using HepaRG (AID 2283514)
# Outline: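 Read-out is LIPC transcript level by TaqMan qRT-PCR, normalized to three housekeeping genes, after 48 h chemical treatment of human HepaRG liver cells. Curves span eight concentrations topping at 100 uM; activity in either direction scored relative to 0.5% DMSO.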
# [2] = read-out: Lipoprotein lipase (LPL), LPL (gene 4023); assay: LTEA_HepaRG_LPL: Life Technologies and Expression Analysis (LTEA) Assay for Lipoprotein lipase (LPL) using HepaRG (AID 2283515)
# Outline: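 Read-out is LPL transcript level by qRT-PCR, normalized to three housekeeping genes and fitted bidirectionally against the DMSO control. Human HepaRG cells received chemicals for 48 h at up to 100 uM.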
# [3] = read-out: MicroRNA 122 (MIR122), gene 406906; assay: LTEA_HepaRG_MIR122: Life Technologies and Expression Analysis (LTEA) Assay for MicroRNA 122 (MIR122) using HepaRG (AID 2283516); further: the transcript read is the microRNA miR-122
# Outline: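 HepaRG, 48 h exposure, 8-pt half-log from 100 uM, 0.5% DMSO; TaqMan qRT-PCR; bidirectional fit vs DMSO.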
# [4] = read-out: matrix metalloproteinase-10 (MMP10), MMP10 (gene 4319); assay: LTEA_HepaRG_MMP10: Life Technologies and Expression Analysis (LTEA) Assay for matrix metalloproteinase-10 (MMP10) using HepaRG (AID 2283517)
# Outline: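 Gain or loss of MMP10 mRNA is fitted relative to the 0.5% DMSO vehicle. The human hepatic line HepaRG receives a 48-hour serum-free exposure, in duplicate, with a maximum concentration of 100 uM.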
# [5] = read-out: MYC, MYC (gene 4609); assay: LTEA_HepaRG_MYC: Life Technologies and Expression Analysis (LTEA) Assay for MYC using HepaRG (AID 2283518)
# Outline: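 Cells are thawed, plated and cultured 48 h, then treated for 48 h with test chemicals (eight half-log concentrations from 100 uM, 0.5% DMSO vehicle). RNA is isolated and MYC expression quantified by qRT-PCR against three housekeeping genes.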
# [6] = read-out: matrix metalloproteinase-3 (MMP3), MMP3 (gene 4314); assay: LTEA_HepaRG_MMP3: Life Technologies and Expression Analysis (LTEA) Assay for matrix metalloproteinase-3 (MMP3) using HepaRG (AID 2283519)
# Outline: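 HepaRG, human; 48 h dosing, 8 conc. (max 100 uM, half-log), duplicate, 0.5% DMSO. Readout: MMP3 transcript by Fluidigm TaqMan qRT-PCR, ACTB/GAPDH/POLR2A-normalised. Gain or loss fitted vs DMSO.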
# [7] = read-out: Paternally Expressed 10 (PEG10), PEG10 (gene 23089); assay: LTEA_HepaRG_PEG10: Life Technologies and Expression Analysis (LTEA) Assay for Paternally Expressed 10 (PEG10) using HepaRG (AID 2283520);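 on AC50: PEG10 transcript by qRT-PCR normalised to ACTB GAPDH and POLR2A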
# Outline: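 Chemicals tested on HepaRG cells for 48 h, highest concentration 100 uM. PEG10 expression assessed by qRT-PCR relative to DMSO control.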
# [8] = read-out: Nuclear factor NF-kappa-B p105 subunit (Homo sapiens) (UniProt P19838); assay: LTEA_HepaRG_NFKB1: Life Technologies and Expression Analysis (LTEA) Assay for Nuclear Factor Kappa B Subunit 1 (NFKB1) using HepaRG (AID 2283521);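 further: differentiated human HepaRG liver cells in serum-free induction medium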
# Outline: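 Human HepaRG cells receive eight half-log concentrations, highest 100 uM, for 48 h. NFKB1 expression is then quantified by qRT-PCR and analysed for up- or down-regulation relative to 0.5% DMSO vehicle.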
# [9] = read-out: Phosphatase and tensin (PTEN), PTEN (gene 5728); assay: LTEA_HepaRG_PTEN: Life Technologies and Expression Analysis (LTEA) Assay for Phosphatase and tensin (PTEN) using HepaRG (AID 2283523)
# Outline: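 Read-out is PTEN transcript level by multiplexed TaqMan qRT-PCR after 48 h chemical treatment of human HepaRG cultures in serum-free induction medium. Concentrations spanned 100 uM downward in half-log steps, 0.5% DMSO throughout; activity fitted in both directions against vehicle.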
# [10] = read-out: solute carrier (SLC22A1), SLC22A1 (gene 6580); assay: LTEA_HepaRG_SLC22A1: Life Technologies and Expression Analysis (LTEA) Assay for solute carrier (SLC22A1) using HepaRG (AID 2283524);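 on AC50: differentiated human HepaRG liver cells in serum-free induction medium; TaqMan qRT-PCR normalized to ACTB GAPDH and POLR2A housekeeping genes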
# Outline: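 HepaRG (human liver line), 48 h dosing in serum-free induction medium; 8 conc., half-log down from 100 uM, 0.5% DMSO vehicle, duplicates. Endpoint: SLC22A1 mRNA, qRT-PCR, housekeeping-normalized; gain/loss fit vs DMSO.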
# [11] = read-out: Pyruvate Dehydrogenase Kinase 4 (PDK4), PDK4 (gene 5166); assay: LTEA_HepaRG_PDK4: Life Technologies and Expression Analysis (LTEA) Assay for Pyruvate Dehydrogenase Kinase 4 (PDK4) using HepaRG (AID 2283525)
# Outline: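 In this multiplexed human HepaRG expression assay, cells are treated 48 h with test chemicals across an eight-point range starting at 100 uM. PDK4 mRNA changes, normalized to ACTB/GAPDH/POLR2A, are fitted in both directions relative to vehicle.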
# [12] = read-out: NAD(P)H dehydrogenase [quinone] 1 (NQO1), NQO1 (gene 1728); assay: LTEA_HepaRG_NQO1: Life Technologies and Expression Analysis (LTEA) Assay for NAD(P)H dehydrogenase [quinone] 1 (NQO1) using HepaRG (AID 2283526)
# Outline: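 Human HepaRG hepatic cells received chemicals for 48 h in serum-free induction medium with 0.5% DMSO, up to 100 uM. Expression was assessed by TaqMan qRT-PCR against housekeeping controls and fitted bidirectionally against DMSO.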
# [13] = read-out: Nuclear factor erythroid 2-related factor 2 (Homo sapiens) (UniProt Q16236); assay: LTEA_HepaRG_NFE2L2: Life Technologies and Expression Analysis (LTEA) Assay for Nuclear factor erythroid 2-related factor 2 (NFE2L2) Transcription Factor using HepaRG (AID 2283527);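 further: TaqMan qRT-PCR transcript level normalised to ACTB GAPDH and POLR2A housekeeping genes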
# Outline: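 Transcript level of NFE2L2 is the read-out, measured by microfluidic TaqMan qRT-PCR and normalized to three housekeeping genes. Human HepaRG cultures received test chemical for 48 h at up to 100 uM in half-log steps. Gain or loss of signal is fitted relative to 0.5% DMSO.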
# [14] = read-out: succinate dehydrogenase complex iron sulfur subunit B (SDHB), SDHB (gene 6390); assay: LTEA_HepaRG_SDHB: Life Technologies and Expression Analysis (LTEA) Assay for succinate dehydrogenase complex iron sulfur subunit B (SDHB) using HepaRG (AID 2283528)
# Outline: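 A human HepaRG culture in serum-free induction medium received test chemicals for 48 h over an eight-point range capped at 100 uM. SDHB expression change was quantified by qRT-PCR.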
# [15] = read-out: Signal transducer and activator of transcription 3 (Homo sapiens) (UniProt P40763); assay: LTEA_HepaRG_STAT3: Life Technologies and Expression Analysis (LTEA) Assay for Signal transducer and activator of transcription (STAT3) using HepaRG (AID 2283529)
# Outline: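 Read-out is STAT3 mRNA level by qRT-PCR, normalized to three housekeeping genes, in human HepaRG liver cells treated for 48 h. Concentrations ran from 100 uM downward in half-log steps; curves were fitted for gain or loss relative to 0.5% DMSO.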
# [16] = read-out: solute carrier (SLCO1B1), SLCO1B1 (gene 10599); assay: LTEA_HepaRG_SLCO1B1: Life Technologies and Expression Analysis (LTEA) Assay for solute carrier (SLCO1B1) using HepaRG (AID 2283530)
# Outline: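 Gain or loss of SLCO1B1 mRNA is fitted against the 0.5% DMSO vehicle in human HepaRG liver cells treated 48 h at up to 100 uM in half-log steps. Expression comes from qRT-PCR normalized to endogenous controls.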
# [17] = read-out: sulfotransferase 2A1 (SULT2A1), SULT2A1 (gene 6822); assay: LTEA_HepaRG_SULT2A1: Life Technologies and Expression Analysis (LTEA) Assay for sulfotransferase 2A1 (SULT2A1) using HepaRG (AID 2283531)
# Outline: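 Cells were plated and cultured 48 h, switched to serum-free induction medium, then dosed in duplicate for 48 h (8 concentrations, max 100 uM). RNA was isolated and SULT2A1 expression measured by qRT-PCR; gain or loss of signal fitted relative to DMSO.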
# [18] = read-out: Transforming Growth Factor (TGFA), TGFA (gene 7039); assay: LTEA_HepaRG_TGFA: Life Technologies and Expression Analysis (LTEA) Assay for Transforming Growth Factor (TGFA) using HepaRG (AID 2283532)
# Outline: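 HepaRG (human liver line), 48 h exposure, 8 conc. half-log down from 100 uM, 0.5% DMSO vehicle, duplicates; serum-free induction medium. TGFA mRNA by TaqMan qRT-PCR, ACTB/GAPDH/POLR2A normalization; gain/loss fit vs DMSO.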
# [19] = read-out: Transforming Growth Factor (TGFB1), TGFB1 (gene 7040); assay: LTEA_HepaRG_TGFB1: Life Technologies and Expression Analysis (LTEA) Assay for Transforming Growth Factor (TGFB1) Transporter using HepaRG (AID 2283533)
# Outline: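 Expression change of TGFB1 in human HepaRG cells is measured after a 48 h chemical exposure, up to 100 uM in 0.5% DMSO vehicle. Curves are fitted in both directions relative to the DMSO baseline.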
# [20] = read-out: Protein phosphatase 2A (PPP2R4), PTPA (gene 5524); assay: LTEA_HepaRG_PPP2R4: Life Technologies and Expression Analysis (LTEA) Assay for Protein phosphatase 2A (PPP2R4) using HepaRG (AID 2283522)
# Outline: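 Gene-expression endpoint in HepaRG hepatic cells: 48 h treatment across eight half-log concentrations up to 100 uM in 0.5% DMSO. PPP2R4 mRNA by qRT-PCR, normalized to three endogenous control genes.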
# Sequence of Nuclear factor erythroid 2-related factor 2 (Homo sapiens) (Q16236 whole entry, looked up): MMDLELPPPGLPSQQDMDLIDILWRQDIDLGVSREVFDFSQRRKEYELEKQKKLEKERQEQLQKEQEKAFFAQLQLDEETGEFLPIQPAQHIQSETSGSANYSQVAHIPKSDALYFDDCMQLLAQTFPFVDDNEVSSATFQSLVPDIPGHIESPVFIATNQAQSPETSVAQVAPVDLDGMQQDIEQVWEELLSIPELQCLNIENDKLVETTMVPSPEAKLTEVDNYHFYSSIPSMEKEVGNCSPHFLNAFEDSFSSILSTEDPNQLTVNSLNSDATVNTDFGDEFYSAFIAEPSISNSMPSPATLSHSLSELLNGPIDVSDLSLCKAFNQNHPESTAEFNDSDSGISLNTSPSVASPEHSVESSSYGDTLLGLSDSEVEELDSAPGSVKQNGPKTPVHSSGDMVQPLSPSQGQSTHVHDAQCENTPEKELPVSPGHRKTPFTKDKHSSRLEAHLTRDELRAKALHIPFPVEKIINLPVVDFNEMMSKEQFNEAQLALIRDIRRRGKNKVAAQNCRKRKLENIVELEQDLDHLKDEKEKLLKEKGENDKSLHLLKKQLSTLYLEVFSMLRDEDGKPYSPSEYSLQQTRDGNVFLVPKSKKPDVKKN
# Sequence of Signal transducer and activator of transcription 3 (Homo sapiens) (P40763 whole entry, looked up): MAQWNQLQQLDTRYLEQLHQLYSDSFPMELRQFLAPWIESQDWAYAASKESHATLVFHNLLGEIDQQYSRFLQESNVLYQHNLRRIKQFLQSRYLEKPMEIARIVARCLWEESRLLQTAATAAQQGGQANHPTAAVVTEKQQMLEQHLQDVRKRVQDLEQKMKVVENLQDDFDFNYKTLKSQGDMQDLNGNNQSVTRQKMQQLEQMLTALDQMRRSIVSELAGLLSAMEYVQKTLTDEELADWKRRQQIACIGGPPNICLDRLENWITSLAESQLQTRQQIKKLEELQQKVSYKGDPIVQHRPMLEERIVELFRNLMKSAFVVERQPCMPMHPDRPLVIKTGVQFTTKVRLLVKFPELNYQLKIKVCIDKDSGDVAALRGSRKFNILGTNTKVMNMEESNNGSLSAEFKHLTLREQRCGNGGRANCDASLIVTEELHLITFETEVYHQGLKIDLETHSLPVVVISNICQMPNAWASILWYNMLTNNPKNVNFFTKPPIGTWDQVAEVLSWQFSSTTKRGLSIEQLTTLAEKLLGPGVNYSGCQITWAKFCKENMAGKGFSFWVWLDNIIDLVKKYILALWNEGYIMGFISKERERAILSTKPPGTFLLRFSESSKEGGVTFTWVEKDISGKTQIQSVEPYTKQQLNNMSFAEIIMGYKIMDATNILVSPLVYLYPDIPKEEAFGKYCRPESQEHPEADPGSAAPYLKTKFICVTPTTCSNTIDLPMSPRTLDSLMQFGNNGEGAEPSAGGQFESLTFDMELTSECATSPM
# Sequence of Nuclear factor NF-kappa-B p105 subunit (Homo sapiens) (P19838 whole entry, looked up): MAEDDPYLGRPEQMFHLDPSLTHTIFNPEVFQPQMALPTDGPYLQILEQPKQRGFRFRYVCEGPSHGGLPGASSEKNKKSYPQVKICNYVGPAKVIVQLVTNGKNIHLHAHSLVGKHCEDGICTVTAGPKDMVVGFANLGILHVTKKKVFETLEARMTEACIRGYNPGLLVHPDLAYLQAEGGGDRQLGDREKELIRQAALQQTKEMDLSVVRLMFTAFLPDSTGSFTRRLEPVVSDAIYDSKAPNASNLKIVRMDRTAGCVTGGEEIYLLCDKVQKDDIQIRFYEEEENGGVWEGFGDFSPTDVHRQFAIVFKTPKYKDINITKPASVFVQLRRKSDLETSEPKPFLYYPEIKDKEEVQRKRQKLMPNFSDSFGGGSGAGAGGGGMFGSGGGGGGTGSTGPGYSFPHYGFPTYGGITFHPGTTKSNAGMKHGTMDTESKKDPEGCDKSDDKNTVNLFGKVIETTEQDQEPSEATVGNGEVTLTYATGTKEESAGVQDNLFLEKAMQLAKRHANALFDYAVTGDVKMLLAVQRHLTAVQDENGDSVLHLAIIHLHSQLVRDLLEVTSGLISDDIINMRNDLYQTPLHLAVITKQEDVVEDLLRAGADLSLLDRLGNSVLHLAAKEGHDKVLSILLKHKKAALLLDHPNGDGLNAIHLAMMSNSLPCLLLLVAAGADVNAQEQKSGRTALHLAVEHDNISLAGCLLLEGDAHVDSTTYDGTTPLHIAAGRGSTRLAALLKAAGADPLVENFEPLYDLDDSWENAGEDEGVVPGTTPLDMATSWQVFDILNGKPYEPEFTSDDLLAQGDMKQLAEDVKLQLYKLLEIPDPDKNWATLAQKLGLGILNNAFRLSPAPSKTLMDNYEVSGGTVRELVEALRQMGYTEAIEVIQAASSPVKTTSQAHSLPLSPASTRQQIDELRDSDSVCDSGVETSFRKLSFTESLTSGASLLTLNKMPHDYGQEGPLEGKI
compound,measurement,setting,value
CN(C)[C@@H]1C(=O)C(C(N)=O)=C(O)[C@@]2(O)C(=O)C3=C(O)c4c(O)cccc4[C@@](C)(O)[C@H]3C[C@@H]12,outcome,[1],inactive
same,outcome,[2],inactive
same,outcome,[3],inactive
same,outcome,[4],inactive
same,outcome,[5],inactive
same,outcome,[6],inactive
same,outcome,[7],inactive
same,outcome,[8],inactive
same,outcome,[9],inactive
same,outcome,[10],inactive
same,outcome,[11],inactive
same,outcome,[12],inactive
same,outcome,[13],inactive
same,outcome,[14],inactive
same,outcome,[15],inactive
same,outcome,[16],inactive
same,outcome,[17],inactive
same,outcome,[18],inactive
same,outcome,[19],inactive
c1ccc(C2CO2)cc1 (stereo not drawn),outcome,[1],inactive
same,outcome,[2],inactive
same,outcome,[3],inactive
same,outcome,[4],inactive
same,outcome,[5],inactive
same,outcome,[6],inactive
same,outcome,[7],inactive
same,outcome,[20],inactive
same,outcome,[9],inactive
same,outcome,[10],inactive
same,outcome,[11],inactive
same,outcome,[12],inactive
same,outcome,[13],inactive
same,outcome,[14],inactive
same,outcome,[15],inactive
same,outcome,[16],inactive
same,outcome,[17],inactive
same,outcome,[18],inactive
same,outcome,[19],inactive
CCN(CC)CCO,outcome,[1],inactive
same,outcome,[2],inactive
same,outcome,[3],inactive
same,outcome,[4],inactive
same,outcome,[5],inactive
same,outcome,[6],inactive
same,outcome,[7],inactive
same,outcome,[20],inactive
same,outcome,[9],inactive
same,outcome,[10],inactive
same,outcome,[11],inactive
same,outcome,[12],inactive
same,outcome,[13],inactive
same,outcome,[14],inactive
same,outcome,[15],inactive
same,outcome,[17],inactive
same,outcome,[18],inactive
same,outcome,[19],inactive
Cc1cccc(N)c1N,AC50,[1],58.7 µM (active)
same,AC50,[2],35.8 µM (active)
same,AC50,[3],50 µM (active)
same,outcome,[4],inactive
same,outcome,[5],inactive
same,outcome,[6],inactive
same,AC50,[7],50 µM (active)
same,outcome,[20],inactive
same,outcome,[9],inactive
same,AC50,[10],47.4 µM (active)
same,outcome,[11],inactive
same,outcome,[12],inactive
same,outcome,[13],inactive
same,outcome,[14],inactive
same,AC50,[15],9.92 µM (active)
same,outcome,[17],inactive
same,outcome,[18],inactive
same,outcome,[19],inactive
O=[N+]([O-])c1ccc(Oc2ccc(Cl)cc2Cl)cc1,outcome,[1],inactive
same,outcome,[2],inactive
same,outcome,[3],inactive
same,outcome,[4],inactive
same,AC50,[5],32.8 µM (active)
same,outcome,[6],inactive
same,AC50,[7],50 µM (active)
same,outcome,[9],inactive
same,outcome,[10],inactive
same,AC50,[11],11.3 µM (active)
same,outcome,[12],inactive
same,outcome,[13],inactive
same,outcome,[14],inactive
same,outcome,[15],inactive
same,outcome,[16],inactive
same,outcome,[17],inactive
same,outcome,[18],inactive
same,outcome,[19],inactive
CCN(CC)N=O,outcome,[1],inactive
same,outcome,[2],inactive
same,outcome,[3],inactive
same,outcome,[4],inactive
same,outcome,[5],inactive
same,outcome,[6],inactive
same,outcome,[7],inactive
same,outcome,[20],inactive
same,outcome,[9],inactive
same,outcome,[10],inactive
same,outcome,[11],inactive
same,outcome,[12],inactive
same,outcome,[13],inactive
same,outcome,[14],inactive
same,outcome,[15],inactive
same,outcome,[17],inactive
same,outcome,[18],inactive
same,outcome,[19],inactive
C[N+](C)(C)CC1CO1 (stereo not drawn),outcome,[1],inactive
same,outcome,[2],inactive
same,outcome,[3],inactive
same,outcome,[4],inactive
same,outcome,[5],inactive
same,outcome,[6],inactive
same,outcome,[7],inactive
same,outcome,[9],inactive
same,outcome,[10],inactive
same,outcome,[11],inactive
same,outcome,[12],inactive
same,outcome,[13],inactive
same,outcome,[14],inactive
same,outcome,[15],inactive
same,outcome,[16],inactive
same,outcome,[17],inactive
same,outcome,[18],inactive
same,outcome,[19],inactive
